Compounds without any hit were thinned out: in the full panel of roughly 79,000, 15% have a hit. Activity calls are given as the source filed them. No stated cut-off is given here; in the data, active means growth inhibition above about 70%; inactive means the rest.
Experiments:
[1] = NCI Yeast Anticancer Drug Screen. Data for the rad50 strain (AID 155);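 further: 0% = growth of vehicle-only cultures of the same strain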; details: S. cerevisiae rad50 strain growth inhibition; at 50.0 µM; hits give high values
Method in brief: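 Cells are treated with compound, grown, and their growth is then scored against vehicle-only cultures of the same repair-deficient yeast strain.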

[2] = NCI Yeast Anticancer Drug Screen. Data for the mec2-1 strain (AID 157); details: S. cerevisiae mec2-1 strain, at 50.0 µM, hits give high values
Method in brief: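 Vehicle-treated cultures served as reference for growth inhibition of compound-exposed mec2-1 yeast.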

[3] = NCI Yeast Anticancer Drug Screen. Data for the sgs1 mgt1 strain (AID 161);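 further: 0% = growth of cultures given vehicle only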; details: S. cerevisiae sgs1 mgt1 strain, at 50.0 µM, hits give high values
Method in brief: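 Test agents were incubated with a DNA-repair-mutant yeast strain. Growth was then read and compared against vehicle-treated controls.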

[4] = NCI Yeast Anticancer Drug Screen. Data for the cln2 rad14 strain (AID 165);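 further: 0% = growth equal to vehicle treated cultures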; details: S. cerevisiae cln2 rad14 strain, at 50.0 µM, hits give high values
Method in brief: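 Each compound was tested on cln2 rad14 yeast. Inhibition of growth was calculated against vehicle-exposed controls.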

[5] = NCI Yeast Anticancer Drug Screen. Data for the bub3 strain (AID 167); details: S. cerevisiae bub3 mutant strain, at 50.0 µM, hits give high values
Method in brief: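 Part of a panel of yeast mutants defective in DNA damage repair or cell cycle regulation. Each strain is grown with compound, and inhibition is calculated relative to solvent-treated cultures.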

[6] = NCI Yeast Anticancer Drug Screen. Data for the mlh1 rad18 strain (AID 175); details: S. cerevisiae mlh1 rad18 strain growth inhibition; at 50.0 µM; hits give high values
Method in brief: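 Vehicle-treated cultures served as the reference for growth inhibition in a yeast strain carrying DNA damage repair alterations exposed to each compound.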

Measured: growth inhibition

CCOC(=O)C(N=Nc1ccccc1)C(=O)c1ccccc1 (configuration not stated)
inactive: [1] 23.4% | [2] -2.75% | [3] 50.7% | [4] -22.1% | [5] 38.8% | [6] 28.5%

CCC1(CC)SCC(C)(O)NC1=O (configuration not stated)
inactive: [1] 1.95% | [2] -12.5% | [3] -7.15% | [4] -35.4% | [5] -10.6% | [6] -4.75%

O=C1CCC(c2ccccc2)(c2ccccc2)CC1
inactive: [1] 31.8% | [2] -24.6% | [3] -16.1% | [4] -15.5% | [5] 0.15% | [6] 17.5%

COc1ccc(N=Nc2ccc(OC)cc2C)c(C)c1
inactive: [1] 1.7% | [2] -2.3% | [3] 1.9% | [4] -4.7% | [5] 10% | [6] 7.15%

CCOC(=O)C(CCSC)(CCSC)C(=O)OCC
inactive: [1] -41.4% | [2] -56.7% | [3] -31.7% | [4] 11.8% | [5] 20.4% | [6] -13.1%

ClC(c1ccccc1)(c1ccccc1)C(Cl)(c1ccccc1)c1ccccc1
inactive: [1] 45.9% | [2] 5.05% | [3] 24.1% | [4] 11.8% | [5] 4.6% | [6] 26.9%

Oc1c(Cl)cc(N=Cc2ccc(N(CCCCl)CCCCl)cc2Cl)cc1Cl
active: [1] 84.6% | [3] 93.7% | [4] 75.2% | [6] 84%
inactive: [2] 41% | [5] 54.7%

CC1CCC(C(C)C)C(OC2(c3ccccc3)OC(=O)c3ccccc32)C1 (configuration not stated)
inactive: [1] 23.7% | [2] -5.7% | [3] 15.4% | [4] 8.55% | [5] 8.65% | [6] 16.4%

CSCCC(C(=O)O)N(C)C (configuration not stated)
inactive: [1] -4.3% | [2] -21.3% | [3] -17.3% | [4] -2.9% | [5] -19.6% | [6] -18%

O=C1CCCC2=C1CC1=C(CCCC1=O)N2c1ccc([N+](=O)[O-])cc1
inactive: [1] -35.8% | [2] -30.1% | [3] -42% | [4] -10.3% | [5] 0.45% | [6] -19.3%

CC1=C(C(=O)O)CCc2ccccc21
inactive: [1] 40.7% | [2] -11.5% | [3] 19.9% | [4] 13.7% | [5] 15% | [6] 36.8%

Cc1ccc(S(=O)(=O)C(=S)N(C)N(C)C)cc1
inactive: [1] 18.2% | [2] 25.4% | [3] 36.4% | [4] -12.9% | [5] 25.4%
active: [6] 88%

CCCCC(CC)C(C(C)=O)N(C)C (configuration not stated)
inactive: [1] 33.1% | [2] -9.45% | [3] 13.1% | [4] 8.65% | [5] 4.45% | [6] 4.75%

CCOC(=O)C(=O)Nc1nc2ccc(OC)cc2s1
inactive: [1] -39.8% | [2] -7.3% | [3] -10.8% | [4] 6.75% | [5] 0.15% | [6] 9.25%

Cc1ccc([N+](=O)[O-])c(P(=O)(O)O)c1
inactive: [1] 12.6% | [2] 13% | [3] -14.7% | [4] -3.45% | [5] 3.4% | [6] -12.2%

O=C(c1ccccc1)c1c[nH]c(=O)[nH]c1=O
inactive: [1] -17.1% | [2] 10.2% | [3] -3% | [4] -3.2% | [5] 0.4% | [6] -26.9%

CCCC(=O)C1=CC(C(C)C)CCC1C (configuration not stated)
inactive: [1] 12.6% | [2] -4.4% | [3] -4.05% | [4] -12.2% | [5] 1.15% | [6] 1%

CCCCCC1c2cc(O)ccc2OC1N1CCOCC1 (configuration not stated)
active: [6] 88.7%
inactive: [1] 49.2% | [2] 44.5% | [3] 47.5% | [4] 48.6% | [5] 46.7%

CC1/C(=N\Nc2ccc([N+](=O)[O-])cc2[N+](=O)[O-])CCC2C1(C)CCC1C2(C)CCC2(C)C3CC(C)(C)CCC3(C)CCC12C (configuration not stated)
inactive: [1] -5.8% | [2] -9.1% | [3] 9.8% | [4] -16.6% | [5] 13.2% | [6] 6.25%

NC(=O)C(=CNC(=S)Nc1ccc(S(N)(=O)=O)cc1)C(N)=O
inactive: [1] -10.1% | [2] -31.1% | [3] -16.4% | [4] 2.9% | [5] -10.4% | [6] 0.5%

CN(C)Cc1cc(C(=O)/C=C/c2c(Cl)cccc2Cl)cc(CN(C)C)c1O
inactive: [1] -32% | [2] -17.6% | [3] -3% | [4] -31.2% | [5] -0.75% | [6] -18.9%

CC(O)C(F)(F)F (configuration not stated)
inactive: [1] 18.2% | [2] -8.8% | [3] 7.65% | [4] 15.9% | [5] -3.75% | [6] 21.8%

CC[N+](CC)(CC)Cc1cc2ccccc2n1C(=O)OC
inactive: [1] -9.25% | [2] -24.4% | [3] -25.8% | [4] -1.4% | [5] -12.2% | [6] -28.9%

O=C1C(=O)N(C23CC4CC(CC(C4)C2)C3)C(=S)N1c1ccccc1
inactive: [1] -9.7% | [2] -20.6% | [3] -44.2% | [4] -26% | [5] -24.7% | [6] -27.2%

Oc1ccc2cccc(O)c2c1
inactive: [1] -17.6% | [2] -33.6% | [3] 37.5% | [4] 19.9% | [5] 12% | [6] 3.9%

CC(Cc1ccccc1)NN (configuration not stated)
inactive: [1] 14.8% | [2] 9.55% | [3] 16.5% | [4] 5.65% | [5] 10.4% | [6] 9.4%

CC1=C(C(=O)NCc2ccccc2)C(c2ccc([N+](=O)[O-])cc2)C(C(=O)NCc2ccccc2)=C(C)N1
inactive: [1] -10.6% | [2] -15.2% | [3] 1.5% | [4] 4.4% | [5] -4.8% | [6] -23.8%

c1ccc(C2=NC(c3ccccc3)N=C(c3ccccc3)N2)cc1
inactive: [1] -0.75% | [2] 10.3% | [3] 6.1% | [4] -6% | [5] 9.75% | [6] 13.2%

O=C1C2=C(OCO2)C(=O)C2=C1OCO2
inactive: [1] 2.65% | [2] 20.8% | [3] 21.1% | [4] 3.7% | [5] 9.95% | [6] 3.2%

Nc1nnc(Cc2cccc3ccccc23)o1
inactive: [1] -1.05% | [2] -11.4% | [3] -13.1% | [4] -0.7% | [5] -15.6% | [6] 1.1%

CC1CN(c2nc3ccccc3o2)C(C)CN1c1nc2ccccc2o1 (configuration not stated)
inactive: [1] -7.15% | [2] 5.6% | [3] -9.1% | [4] 11.8% | [5] 9.9% | [6] -12.3%

CC(=O)N(C)N=Nc1ccc(C(F)(F)F)cc1
inactive: [1] -7.7% | [2] -12.7% | [3] -9% | [4] -30.1% | [5] -5.8% | [6] -4.5%

O=C(c1ccc(Cl)cc1Cl)N(/N=C/C=C/c1ccccc1)c1nnc(-c2ccccc2)c(-c2ccccc2)n1
inactive: [1] -17.1% | [2] 8.8% | [3] -21.3% | [4] 32.5% | [5] 2.2% | [6] 13%

CNC(=O)C1NCCc2cc(OC)c(OC)cc21 (configuration not stated)
inactive: [1] 21.9% | [2] -22% | [3] 20.7% | [4] 13.2% | [5] 10.4% | [6] 20.6%

CC(=O)Nc1ccc(F)cc1
inactive: [1] -38.3% | [2] -25.7% | [3] -5.3% | [4] 4% | [5] -19.5% | [6] -13.1%

COC(=O)C1C(=O)C=C(O)C2CCCCC21 (configuration not stated)
inactive: [1] 2.05% | [2] -2.85% | [3] -0.35% | [4] -63% | [5] -30.9% | [6] 2.5%

CCOc1ccc(Nc2nc(C(Cl)(Cl)Cl)cc(C(Cl)(Cl)Cl)n2)cc1CN(CC)CC
active: [1] 98.2% | [2] 99.1% | [3] 99% | [4] 98.1% | [5] 98% | [6] 98.8%
